Assay results taken from PubChem BioAssay AID761 (NMMLSC, 2007).
Among all 190,000 compounds or so, about 400 (0.21%) were called active. Inconclusive results (about 2%) are left out. Only a selection was taken, and actives are over-represented in it overall. Unmarked numbers belong to inactive results.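 How the source made its calls: active means percent activity GTP binding at least 20 points away from the 100% baseline, either down as inhibitor or up as activator; inconclusive means compound flagged as likely green fluorescent from well-wide comparison; inactive means the rest.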

Biological target: Cell division control protein 42 homolog (Homo sapiens) (UniProt P60953)
Assay: wildtype Cdc42 fluorescent GTP binding changes, either direction – biochemical, multiplex bead flow cytometry, Bodipy-GTP, primary screen (AID 761);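 further: median bead fluorescence of bound Bodipy-FL-GTP at 100 nM; 0% = excess unlabeled GTP control and 100% = no compound control; below 100% means less GTP binding so inhibitor and above means activator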
Conditions: GST-Cdc42 beads, at 10 µM, actives lie on both sides

Chain of Cell division control protein 42 homolog (Homo sapiens) (P60953 whole entry, looked up): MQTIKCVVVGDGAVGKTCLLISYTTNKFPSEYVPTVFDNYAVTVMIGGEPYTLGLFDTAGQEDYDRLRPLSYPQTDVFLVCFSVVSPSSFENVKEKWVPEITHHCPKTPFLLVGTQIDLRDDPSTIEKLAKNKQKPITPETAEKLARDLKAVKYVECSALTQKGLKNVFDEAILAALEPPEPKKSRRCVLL

SMILES	percent activity (GTP binding)
O=C(Nc1ccc2c(c1)CCC2)c1ccc(Br)s1	98%
O=C(O)/C=C/c1cn(Cc2ccccc2)nc1-c1cccs1	135% [activator] (active)
O=C(NCc1cccs1)c1cc(-c2ccccn2)nc2ccc(Br)cc12	98%
COc1ccc(C)cc1NC(=O)CSc1nnc(CC(=O)Nc2ccccc2F)n1C	101%
COc1ccc(C(=O)Nc2ccc(NC(=O)C(C)C)nc2)cc1	93%
CC(=O)c1cc(C#N)c(N2CC(C)OC(C)C2)nc1C (stereo not drawn)	98%
CC(=O)c1ccc(NC(=O)CSC(=S)N2CCCC2)cc1	97%
COc1cc(OC)c(C(=O)OCC(=O)N2CC(=O)Nc3ccccc32)cc1OC	103%
Cc1cc(C)n(-c2ccc(C(=O)O)cc2[N+](=O)[O-])n1	98%
CSc1nc2nc(-c3cccc(C(F)(F)F)c3)ccn2n1	93%
COc1ccc(/C=N/Nc2ncnc3sc4c(c23)CCCC4)cc1O	73% (active)
Cn1cnnc1Sc1ccc(S(C)(=O)=O)cc1[N+](=O)[O-]	99%
O=C(CSc1ccccc1)Nc1ccc(C(=O)Nc2cccc(O)c2)cc1	77% (active)
CC(=O)N/N=C/c1cc2c(cc1[N+](=O)[O-])OCO2	97%
O=C(COc1cc(Cl)c(Cl)cc1Cl)NCCc1ccccn1	94%
O=C(O)c1n[nH]nc1-c1ccccc1	99%
CC(=O)c1ccc(NC(=O)C(C)N(C)CC(=O)Nc2ccccc2Cl)cc1 (stereo not drawn)	98%
c1ccc(-n2nnnc2-c2cccnc2)cc1	95%
CC(=O)NCCc1nc2cc(NC(=O)c3ccccc3)ccc2n1C	102%
CC(/C=N/NC(=O)c1ccncc1)=C\c1ccco1	99%
O=C(NNC(=S)NCCCN1CCOCC1)c1ccncc1	98%
O=C(NCC1CCN(Cc2ccccc2Cl)CC1)Nc1cccc(Cl)c1	106%
CCOC(=O)c1ccc(Nc2cc(C)nc3nc(C)nn23)cc1	99%
CC(=O)NC1C(OCc2ccccc2)OC(COC(C)=O)C(OC(C)=O)C1OC(C)=O (stereo not drawn)	104%

SMILES	percent activity (GTP binding)
CCNC(=O)COC(=O)CCNC(=O)c1cccc(C)c1	102%
CCn1c(-c2cccnc2Cl)nc2cc(C)c(C)cc21	99%
CN(c1ccccc1)S(=O)(=O)c1ccc(Cl)c(C(=O)OCC(=O)N2CCOCC2)c1	96%
O=C(Nc1ccc(Cl)cc1)C1c2cccc[n+]2CC(=O)N1Cc1ccc2c(c1)OCO2 (stereo not drawn)	99%
CC1(C)CC(=O)CC2(C1)NCC(c1ccccc1Cl)c1c2[nH]c2ccccc12 (stereo not drawn)	96%
CCOC(=O)c1ccc(NC2Nc3cc(C)nn3S2)cc1 (stereo not drawn)	95%
Cc1nnc(N/N=C/C2CC=CCC2)[nH]c1=O (stereo not drawn)	96%
O=C(CSc1nnnn1-c1ccc(O)cc1)N1N=C(c2ccc3ccccc3c2)CC1c1ccccc1 (stereo not drawn)	98%
Cc1c(C(N)=O)sc2ncn(CCOc3ccccc3)c(=O)c12	89%
COc1cccc(OC)c1C(=O)OCC(=O)/C(C#N)=C(\C)N	95%
COc1ccc(C(C)=O)cc1CSc1nc2nc(C)cc(C)n2n1	96%
COc1cccc(-n2nc(C(=O)N3CCN(Cc4ccccc4)CC3)c3ccccc3c2=O)c1	96%
Cc1ccc(SC(CC(=O)c2ccc(C(C)(C)C)cc2)C(=O)O)cc1 (stereo not drawn)	77% (active)
CCN(C(=O)COC(=O)/C=C/c1nc2ccccc2s1)C1CCS(=O)(=O)C1 (stereo not drawn)	93%
Cc1ccc(C(=O)CS(C)(=O)=O)cc1	104%
COC(=O)C(C)N=Cc1ccccc1 (stereo not drawn)	97%
O=C(Cc1ccc(F)cc1)N/N=C/c1ccc2c(c1)OCO2	97%
COc1ccccc1C(=O)CSc1cccc[n+]1[O-]	94%
O=C(CSc1ccccc1)Nc1ccc(NC(=O)c2ccco2)cc1	100%
CSc1ncccc1C(=O)NC1CCCCCC1	96%
C=CCn1c(CCNC(=O)c2ccccc2F)nnc1SCC(=O)Nc1ccc(OC)cc1	96%
O=C(Cc1ccc(F)cc1)N1CCN=C1SCc1cccc([N+](=O)[O-])c1	96%
CCOc1ccc(N(CC(=O)NCCc2ccc(OC)cc2)S(C)(=O)=O)cc1	100%
Cc1nc([N+](=O)[O-])cn1CC(=O)Nc1ccc2c(c1)OCO2	94%
